# Results as given in PubChem BioAssay (NCI).
# The panel holds about 83,000 compounds, 20% with a hit somewhere; the sample as a whole holds those more often.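 Percent growth is the endpoint: 0 to 100 indicates growth inhibition (40 means 60% inhibition), 0 means no net growth, and negative values indicate cell death.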 A number with no mark means an inactive call. Calls of active or inactive are those of the source. Rule for the calls: active = growth percent below 10; inactive = the rest.
# Test system: MDA-MB-468 breast
# Assay: NCI-60 one-dose screen, 48 h (100 = growth as untreated, 0 = no growth, -100 = all killed)
# Conditions: 10 µM unless noted
row,Compound,growth
1,NS(=O)(=O)c1cccc(NC(=O)C(=O)C2C(=O)Nc3ccccc32)c1 (stereo not given),101%
2,Cc1[nH]n(C(N)=S)c(=O)c1N=Nc1ccc(S(=O)(=O)Nc2ccncn2)cc1,86.4%
3,CC1O[C@@H]2C[C@@](O)([C@H]1O)n1c3ccccc3c3c4c(c5c6ccccc6n2c5c31)C(=O)NC4=O (stereo not given in full),3.51% (active)
4,COc1cccc(-c2nc3occn3c2-c2ccnc(NCCCNS(=O)(=O)c3cccc(F)c3)n2)c1,65.4%
5,Cc1c(C(N)=O)sc2c1C(=O)N(Cc1ccccc1)C1=NN=C(c3ccc(Cl)cc3)CN12,60.1%
6,O=C(CCl)Nc1ccc2c(c1)C(=O)c1ccccc1C2=O,-19.1% (active)
7,c1ccc2c(NCCCn3ccnc3)c3oc4ccccc4c3nc2c1,-8.65% (active)
8,O=C(Nc1cccc2ccccc12)c1cc2c(cc1Br)OCO2,95.4%
9,COc1ccc(C(=O)/C=C/c2c(Cl)nc3c(c(C)nn3-c3ccccc3)c2-c2ccc(Br)cc2)cc1,103%
10,CC(C)(C)c1nc(-c2cccc(NS(=O)(=O)c3c(F)cccc3F)c2F)c(-c2ccnc(N)n2)s1,140%
11,CCn1c(SCC(=O)c2ccc(Br)cc2)nnc1-c1ccncc1,108%
12,COc1cc(/C=N/N(C)C)ccc1O,95.8%
13,COc1ccc2c(ccn2C(=O)N2c3ccccc3Sc3ccccc32)c1,21.8%
14,CC(=O)OCC1OC(OC2C(COC(C)=O)OC(OCCC[S-])C(OC(C)=O)C2OC(C)=O)C(OC(C)=O)C(OC(C)=O)C1OC(C)=O.[Au+].c1ccc(CN2[CH-]N(Cc3ccccc3)C(c3ccccc3)=C2c2ccccc2)cc1 (stereo not given),10.2%
15,Cn1c2c(Cl)c(Cl)ccc2c2cc(N)[nH]c(=O)c21,88.9%
16,COc1ccc2c(c1)CCNC21C(=O)Nc2c(Br)cc(Br)cc21 (stereo not given),137%
17,CCOC(=O)c1cnc2ccc(Cl)cc2c1NCCCN(C)C,-31.3% (active)
18,CC1=CSC2=NC(c3ccc(Cl)c(Cl)c3)=CC(c3ccc(Cl)cc3)N12 (stereo not given),-61.3% (active)
19,COc1ccc(C(c2cc(OC)c(OC)c(OC)c2)n2cncn2)cc1O (stereo not given),7.88% (active)
20,C=C1CCC2C3(C)COC(C)(C)OC3CCC2(C)C1C/C=C1/C(=O)OCC1OC(C)=O (stereo not given),7.86% (active)

row,Compound,growth
1,N#CC1=C(N)Oc2c(ccc3ccccc23)C1c1ccccc1Cl (stereo not given),8.77% (active)
2,Cc1ccc(S(=O)(=O)Oc2ccc(NC(=O)c3ccc(Cl)cc3)cc2)cc1,95.2%
3,COc1cccc(C(=O)NNc2nc(N3CCN(C4CCCCC4)CC3)nc(N3CCN(C(c4ccccc4)c4ccccc4)CC3)n2)c1,13.6%
4,Nc1nc(N)c2cc(Sc3ccc(Cl)cc3)ccc2n1,18.7%
5,Cn1c(=O)c2[nH]c(CCCCC(=O)O)nc2n(C)c1=O,121%
6,Nc1ccn(C2O[C@H](CO)[C@@H](O)[C@@H]2O)c(=O)n1 (stereo not given in full),78.3%
7,CN(CSc1ccc(Cl)cc1)c1ccc(CSc2ccc(Cl)cc2)cc1,17.2%
8,COc1cccc(-c2nc3sccn3c2-c2ccnc(NCCCNS(=O)(=O)c3ccc(F)cc3)c2)c1,13.3%
9,COc1cccc(NC(=O)[C@H](C(C)C)n2c(=O)[nH]c3ccccc3c2=O)c1,101%
10,CCOc1ccc(/C=C/C(=O)c2ccccc2)cc1,68.2%
11,O=C1/C(=C\c2cccnc2)SC(=S)N1CCc1ccc(O)cc1,35.2%
12,COc1ccc(-n2c(SCC(=O)Nc3ccc(-c4nc5ccccc5[nH]4)cc3)nc3ccccc3c2=O)cc1,-88.2% (active)
13,O=C(Nc1ccc(-n2ccc3c(NC(=O)c4ccccc4)nccc32)cc1)Nc1cccc(C(F)(F)F)c1,15.5%
14,CCCCNC(=O)CC1=C(C)/C(=C/c2[nH]c(-c3ccc[nH]3)cc2OC)N=C1C,37.9%
15,COc1ccc(C(=O)Cn2c(C(=O)c3ccccc3)nc3ccccc32)cc1,2.35% (active)
16,CN1CCN(C(=O)C(C)(C)c2ccc(C(=O)Nc3cn4cc(-c5ccncc5)ccc4n3)cc2)CC1,-16.2% (active)
17,COC(=O)Nc1nc2ccc(C(=O)c3cccs3)cc2[nH]1,5.96% (active)
18,C=C1CC[C@@H]2[C@](C)(CO)[C@H](O)CC[C@@]2(C)[C@@H]1C/C(O)=C1\CCOC1=O,90.8%
19,CC(C)(C)[Si](C)(C)OC1[C@@H](COC(N)=O)O[C@@H](n2cnc3c(N)ncnc32)[C@H]1O[Si](C)(C)C(C)(C)C (stereo not given in full),97.2%
20,COc1cnc2c(c1)C(=O)c1c-2n(CCCN2CCC(N)CC2)c(=O)c2cc([N+](=O)[O-])ccc12,74%
